As usually defined, the AC50 is the concentration at which the activity in the assay is half-maximal.

The target in experiment [1] is human RAR-related Orphan Receptor gamma (RORg), RORC (gene 6097) (UniProt P51449). Briefly: ATG_RORg_TRANS: Attagene TRANS-FACTORIAL HepG2 Assay for human RAR-related Orphan Receptor gamma (RORg) (AID 2283011; active means hit-call score of the fitted dose curve at least 0.9, where 1 is the maximum). In outline: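 Chimeric RORg-Gal4 transactivation in transfected HepG2; 24 h exposure; RT-PCR/capillary electrophoresis readout of reporter mRNA, DMSO baseline.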

Experiment [2] addresses Retinoic acid receptor RXR-alpha (Homo sapiens) (UniProt P19793). The experiment is described as follows: ATG_RXRa_TRANS: Attagene TRANS-FACTORIAL HepG2 Assay for human Retinoid X Receptor alpha (RXRa) (AID 2283012; active means hit-call score of the fitted dose curve at least 0.9, where 1 is the maximum). In outline:
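Transient transfection of human HepG2 with multiple GAL4-UAS reporter constructs; 24 h compound exposure; total RNA isolated, reverse-transcribed, PCR-amplified, 6-FAM labelled, HpaI-cut, resolved by capillary electrophoresis. Positive-direction fit versus DMSO.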

Experiment [3] deals with human Thyroid Receptor alpha (THRa1), THRA (gene 7067) (UniProt P10827). The experiment is described as follows: ATG_THRa1_TRANS: Attagene TRANS-FACTORIAL HepG2 Assay for human Thyroid Receptor alpha (THRa1) (AID 2283014; active means hit-call score of the fitted dose curve at least 0.9, where 1 is the maximum). In outline: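 Measured here is mRNA from a GAL4-UAS reporter in transfected HepG2 cells carrying a Gal4-fused receptor, 24 h post-dose. DMSO served as negative control and baseline.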

Read-out in experiment [4]: Interleukin-1 alpha (IL1a), IL1A (gene 3552)
The experiment is described as follows: BSK_BE3C_IL1a: BioMAP Diversity Plus: BE3C Assay for Interleukin-1 alpha (IL1a) Biomarker Activity (AID 2283016). The conditions noted are these: primary human bronchial epithelial cells; actives raise or lower the signal. In outline:
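BE3C primary human bronchial epithelium; cpd 24 h; IL-1a by ELISA; bidirectional fit vs DMSO; parallel SRB (0.1% SRB, 10% TCA fix, 560 nm) for cytotoxicity.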

Read-out in experiment [5]: Monocyte Chemoattractant Protein-1 (MCP1), CCL2 (gene 6347)
Briefly: BSK_3C_MCP1: BioMAP Diversity Plus: 3C Assay for Monocyte Chemoattractant Protein-1 (MCP1) Biomarker Activity (AID 2283017). The conditions noted are these: primary human endothelial cells (HUVEC); actives raise or lower the signal. An outline of the steps:
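Using human vascular primary endothelium, researchers measured MCP-1 by ELISA 24 h after treatment, with DMSO serving as negative control for bidirectional fitting.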

Read-out in experiment [6]: Monocyte Chemoattractant Protein-1 (MCP1), CCL2 (gene 6347)
The experiment is described as follows: BSK_4H_MCP1: BioMAP Diversity Plus: 4H Assay for Monocyte Chemoattractant Protein-1 (MCP1) Biomarker Activity (AID 2283018). The following applies: primary human endothelial cells (HUVEC); actives raise or lower the signal. In outline:
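ELISA read-out of MCP-1 from human vascular endothelial primary cells taken at 24 hours after compound exposure. Activity was fitted in both directions relative to DMSO, which served as negative control.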

Read-out in experiment [7]: Human Leukocyte Antigen - DR isotype (HLADR), HLA-DRA (gene 3122)
Briefly: BSK_3C_HLADR: BioMAP Diversity Plus: 3C Assay for Human Leukocyte Antigen - DR isotype (HLADR) Biomarker Activity (AID 2283019).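 On outcome: ELISA of cell-surface HLA-DR on HUVEC 24 h after dosing.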 The following applies: primary human endothelial cells (HUVEC); actives raise or lower the signal. In outline:
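Compound added to primary HUVEC cultures, 24 h incubation, then HLA-DR determined by ELISA; endpoint derived by bidirectional fitting relative to DMSO negative control.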

Read-out in experiment [8]: Interleukin-8 (IL8), CXCL8 (gene 3576)
Briefly: BSK_3C_IL8: BioMAP Diversity Plus: 3C Assay for Interleukin-8 (IL8) Biomarker Activity (AID 2283020). The following applies: primary human endothelial cells (HUVEC); actives raise or lower the signal. In outline: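 ELISA read-out of IL-8 from human umbilical vein endothelium, measured 24 h after chemical dosing. Activity is expressed relative to DMSO negative control, with both increases and decreases fitted.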

Read-out in experiment [9]: Monokine induced gamma interferon (MIG), CXCL9 (gene 4283)
Briefly: BSK_3C_MIG: BioMAP Diversity Plus: 3C Assay for Monokine induced gamma interferon (MIG) Biomarker Activity (AID 2283021). The following applies: primary human endothelial cells (HUVEC); actives raise or lower the signal. In outline: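 Read-out is ELISA detection of MIG on human umbilical vein endothelial cells, taken 24 h after dosing. Gain or loss of signal was scored relative to DMSO controls using bidirectional curve fitting.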

Experiment [10] addresses human Vitamin D Receptor (VDR), VDR (gene 7421) (UniProt P11473). The experiment is described as follows: ATG_VDR_TRANS: Attagene TRANS-FACTORIAL HepG2 Assay for human Vitamin D Receptor (VDR) (AID 2283022; active means hit-call score of the fitted dose curve at least 0.9, where 1 is the maximum). In outline:
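Multiplexed TRANS reporter in HepG2; 24 h treatment; reporter mRNA by RT-PCR plus capillary electrophoresis; upregulation scored relative to DMSO.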

The nature of experiment [11]: BSK_3C_SRB: Viability Assessment in the BioMAP Diversity Plus: 3C Assay (AID 2283023).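 Further: fitted both ways against DMSO so a hit may be signal rise or drop.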 The conditions noted are these: primary human endothelial cells (HUVEC). An outline of the steps: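 Overt cytotoxicity is gauged in parallel confluent HUVEC cultures by SRB total-protein staining at the time of biomarker measurement, 24 h after dosing. Gain or loss of signal is fitted versus DMSO.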

Read-out in experiment [12]: Matrix Metallopeptidase 1 (MMP1), MMP1 (gene 4312)
The experiment is described as follows: BSK_BE3C_MMP1: BioMAP Diversity Plus: BE3C Assay for Matrix Metallopeptidase 1 (MMP1) Biomarker Activity (AID 2283024). The conditions noted are these: primary human bronchial epithelial cells; actives raise or lower the signal. In outline:
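Human bronchial epithelial cells (BE3C system) exposed to compound for 24 h; MMP1 then quantified by ELISA. Activity was fitted in both directions relative to DMSO.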

Experiment [13] can be described thus: BSK_3C_Vis: BioMAP Diversity Plus: 3C Assay for Morphology Visualization (AID 2283025).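 Further: fitted both ways so gain or loss versus DMSO counts.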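 On AC50: light microscopy image of cell morphology used as background control.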 The following applies: primary human endothelial cells (HUVEC). An outline of the steps: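 Chemicals were added to primary human umbilical vein endothelium, cells were incubated 24 h, and morphology was then visualized by light microscopy. Gain or loss of signal was fitted bidirectionally relative to DMSO.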

Read-out in experiment [14]: Pselectin, SELP (gene 6403)
The experiment is described as follows: BSK_4H_Pselectin: BioMAP Diversity Plus: 4H Assay for Pselectin Biomarker Activity (AID 2283026). The following applies: primary human endothelial cells (HUVEC); actives raise or lower the signal. In outline: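 ELISA read-out of P-selectin on human umbilical vein endothelium after 24 h of dosing. Values derive from bidirectional fitting relative to DMSO. Parallel SRB protein staining flagged overt cytotoxicity.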

Experiment [15] can be described thus: BSK_4H_SRB: Viability Assessment in the BioMAP Diversity Plus: 4H Assay (AID 2283027).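 Further: cells exposed to compound for 24 h before staining.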 The following applies: primary human endothelial cells (HUVEC). In outline:
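Human umbilical vein endothelial cells were dosed with chemical and, after 24 h, fixed with 10% TCA, stained with 0.1% sulforhodamine B, and read at 560 nm to give total protein as a cytotoxicity measure. Bidirectional fitting relative to DMSO control.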

Experiment [16] can be described thus: BSK_BE3C_SRB: Viability Assessment in the BioMAP Diversity Plus: BE3C Assay (AID 2283028). The following applies: primary human bronchial epithelial cells. An outline of the steps: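 SRB total-protein staining (0.1%, after TCA fixation) of chemically dosed human bronchial epithelial primary cells at 24 h; DMSO serves as the negative control for bidirectional curve fitting.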

Read-out in experiment [17]: Thrombomodulin, THBD (gene 7056)
Briefly: BSK_3C_Thrombomodulin: BioMAP Diversity Plus: 3C Assay for Thrombomodulin Biomarker Activity (AID 2283029). The conditions noted are these: primary human endothelial cells (HUVEC); actives raise or lower the signal. In outline:
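Read-out is ELISA of thrombomodulin on human umbilical vein endothelium 24 h after chemical dosing. Gain or loss of signal is scored relative to DMSO. Overt cytotoxicity is checked in parallel cultures by sulforhodamine B staining.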

Read-out in experiment [18]: Urokinase-type plasminogen activator receptor (uPAR), PLAUR (gene 5329)
The experiment is described as follows: BSK_4H_uPAR: BioMAP Diversity Plus: 4H Assay for Urokinase-type plasminogen activator receptor (uPAR) Biomarker Activity (AID 2283030). The following applies: primary human endothelial cells (HUVEC); actives raise or lower the signal. An outline of the steps: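 Endpoint derived via bidirectional curve fitting against DMSO baseline; readout was ELISA detection of uPAR on umbilical vein endothelial cells at 24 h post-treatment, with SRB-stained parallel cultures assessing cytotoxicity.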

For experiment [19], the target named is human Retinoid X Receptor beta (RXRb), RXRB (gene 6257) (UniProt P28702). Briefly: ATG_RXRb_TRANS: Attagene TRANS-FACTORIAL HepG2 Assay for human Retinoid X Receptor beta (RXRb) (AID 2283013; active means hit-call score of the fitted dose curve at least 0.9, where 1 is the maximum). An outline of the steps:
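Transfect HepG2 with GAL4-UAS multi-reporter constructs (chimeric NR-Gal4, TRANS format); dose compound 24 h; isolate RNA, RT-PCR, FAM primer extension, HpaI digest; quantify by capillary electrophoresis; positive direction vs DMSO.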

Read-out in experiment [20]: E-selectin (Homo sapiens) (UniProt P16581)
Briefly: BSK_3C_Eselectin: BioMAP Diversity Plus: 3C Assay for Eselectin Biomarker Activity (AID 2283015).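 Further: cell surface E-selectin protein quantified by ELISA 24 h after dosing.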 The conditions noted are these: primary human endothelial cells (HUVEC); actives raise or lower the signal. An outline of the steps:
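Endpoint derived by bidirectional fitting against DMSO vehicle; signal is ELISA-detected E-selectin from primary HUVEC at 24 h post-dosing, with parallel SRB staining (0.1% SRB, 560 nm) flagging cytotoxicity.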

Records with an inconclusive call do not appear. The source holds several records for some structures; these can differ, active in one and inactive in another. Calls of active or inactive are those of the source. How the source made its calls, unless noted: active means hit-call score of the fitted dose curve at least 0.9, where 1 is the maximum; inactive means score below 0.9.

human Vitamin D Receptor (VDR), VDR (gene 7421), sequence (P11473 whole entry, looked up): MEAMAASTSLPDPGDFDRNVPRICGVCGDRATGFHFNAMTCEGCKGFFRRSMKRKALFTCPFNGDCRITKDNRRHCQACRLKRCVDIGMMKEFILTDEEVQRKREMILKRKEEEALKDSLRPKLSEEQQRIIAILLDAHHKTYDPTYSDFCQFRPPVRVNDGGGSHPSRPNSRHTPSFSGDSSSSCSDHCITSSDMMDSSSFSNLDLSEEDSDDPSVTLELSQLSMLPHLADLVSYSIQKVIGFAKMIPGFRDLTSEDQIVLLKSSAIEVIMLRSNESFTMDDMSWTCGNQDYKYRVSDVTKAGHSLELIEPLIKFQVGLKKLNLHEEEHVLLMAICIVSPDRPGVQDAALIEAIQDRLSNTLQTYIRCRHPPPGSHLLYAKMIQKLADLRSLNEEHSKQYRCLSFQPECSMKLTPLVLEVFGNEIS
human Thyroid Receptor alpha (THRa1), THRA (gene 7067), sequence (P10827 whole entry, looked up, the tested form may be a part): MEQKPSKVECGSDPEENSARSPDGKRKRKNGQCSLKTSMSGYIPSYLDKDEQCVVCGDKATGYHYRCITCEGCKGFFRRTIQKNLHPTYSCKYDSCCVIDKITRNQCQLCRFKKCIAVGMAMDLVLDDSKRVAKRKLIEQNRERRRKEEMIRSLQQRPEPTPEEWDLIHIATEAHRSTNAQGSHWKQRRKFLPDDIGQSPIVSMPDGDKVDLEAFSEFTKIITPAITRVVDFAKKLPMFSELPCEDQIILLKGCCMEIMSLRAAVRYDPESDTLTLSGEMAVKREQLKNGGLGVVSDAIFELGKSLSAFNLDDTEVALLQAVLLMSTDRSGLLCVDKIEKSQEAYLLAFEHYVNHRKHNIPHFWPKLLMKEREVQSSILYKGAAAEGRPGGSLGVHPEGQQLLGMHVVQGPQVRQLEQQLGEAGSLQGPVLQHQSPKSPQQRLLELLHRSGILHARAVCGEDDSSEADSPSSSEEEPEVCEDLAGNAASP
human RAR-related Orphan Receptor gamma (RORg), RORC (gene 6097), sequence (P51449 whole entry, looked up, the tested form may be a part): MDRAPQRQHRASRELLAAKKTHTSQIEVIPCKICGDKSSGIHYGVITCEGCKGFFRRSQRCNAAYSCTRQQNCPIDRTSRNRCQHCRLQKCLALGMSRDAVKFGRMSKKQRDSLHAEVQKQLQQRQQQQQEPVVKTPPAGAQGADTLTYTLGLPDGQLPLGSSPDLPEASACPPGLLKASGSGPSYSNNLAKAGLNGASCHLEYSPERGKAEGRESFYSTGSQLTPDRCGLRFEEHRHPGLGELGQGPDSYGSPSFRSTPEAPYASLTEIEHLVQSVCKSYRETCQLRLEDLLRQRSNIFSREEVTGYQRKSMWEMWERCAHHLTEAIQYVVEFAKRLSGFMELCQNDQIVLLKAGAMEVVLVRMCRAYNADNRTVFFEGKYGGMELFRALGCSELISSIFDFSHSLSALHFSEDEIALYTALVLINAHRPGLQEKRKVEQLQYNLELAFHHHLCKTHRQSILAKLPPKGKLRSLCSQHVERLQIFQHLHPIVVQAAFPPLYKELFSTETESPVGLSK
human Retinoid X Receptor beta (RXRb), RXRB (gene 6257), sequence (P28702 whole entry, looked up, the tested form may be a part): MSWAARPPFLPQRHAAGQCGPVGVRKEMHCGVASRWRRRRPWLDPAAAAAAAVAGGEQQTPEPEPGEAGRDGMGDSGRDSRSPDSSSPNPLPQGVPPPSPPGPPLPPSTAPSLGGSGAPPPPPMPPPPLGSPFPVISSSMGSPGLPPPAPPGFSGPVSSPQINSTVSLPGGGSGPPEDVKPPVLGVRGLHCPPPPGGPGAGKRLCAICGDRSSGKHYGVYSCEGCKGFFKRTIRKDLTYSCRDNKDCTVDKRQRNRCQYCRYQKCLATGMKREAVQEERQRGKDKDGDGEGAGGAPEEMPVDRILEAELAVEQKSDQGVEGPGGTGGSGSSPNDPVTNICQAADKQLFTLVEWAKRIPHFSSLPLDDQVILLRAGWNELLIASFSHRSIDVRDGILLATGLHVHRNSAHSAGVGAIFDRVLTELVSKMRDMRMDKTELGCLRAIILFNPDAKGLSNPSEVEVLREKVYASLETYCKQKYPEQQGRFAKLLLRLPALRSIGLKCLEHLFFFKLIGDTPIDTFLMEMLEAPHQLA
E-selectin (Homo sapiens), sequence (P16581 whole entry, looked up): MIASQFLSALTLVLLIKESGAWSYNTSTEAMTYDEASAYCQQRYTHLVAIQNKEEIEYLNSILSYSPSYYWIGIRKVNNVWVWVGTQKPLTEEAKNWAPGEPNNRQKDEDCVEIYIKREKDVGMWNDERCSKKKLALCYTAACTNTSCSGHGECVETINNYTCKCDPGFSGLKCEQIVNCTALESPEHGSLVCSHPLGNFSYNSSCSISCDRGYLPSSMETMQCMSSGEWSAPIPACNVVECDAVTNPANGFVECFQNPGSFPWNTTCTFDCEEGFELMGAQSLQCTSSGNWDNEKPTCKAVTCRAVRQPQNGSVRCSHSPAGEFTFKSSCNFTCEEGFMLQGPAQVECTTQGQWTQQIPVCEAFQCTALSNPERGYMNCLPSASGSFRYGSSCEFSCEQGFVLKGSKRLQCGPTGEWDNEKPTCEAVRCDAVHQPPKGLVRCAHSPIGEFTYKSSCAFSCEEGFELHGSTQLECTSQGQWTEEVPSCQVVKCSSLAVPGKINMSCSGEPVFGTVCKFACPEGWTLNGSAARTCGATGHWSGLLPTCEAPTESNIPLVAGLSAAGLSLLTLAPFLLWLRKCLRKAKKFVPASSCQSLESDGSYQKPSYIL
Retinoic acid receptor RXR-alpha (Homo sapiens), sequence (P19793 whole entry, looked up, the tested form may be a part): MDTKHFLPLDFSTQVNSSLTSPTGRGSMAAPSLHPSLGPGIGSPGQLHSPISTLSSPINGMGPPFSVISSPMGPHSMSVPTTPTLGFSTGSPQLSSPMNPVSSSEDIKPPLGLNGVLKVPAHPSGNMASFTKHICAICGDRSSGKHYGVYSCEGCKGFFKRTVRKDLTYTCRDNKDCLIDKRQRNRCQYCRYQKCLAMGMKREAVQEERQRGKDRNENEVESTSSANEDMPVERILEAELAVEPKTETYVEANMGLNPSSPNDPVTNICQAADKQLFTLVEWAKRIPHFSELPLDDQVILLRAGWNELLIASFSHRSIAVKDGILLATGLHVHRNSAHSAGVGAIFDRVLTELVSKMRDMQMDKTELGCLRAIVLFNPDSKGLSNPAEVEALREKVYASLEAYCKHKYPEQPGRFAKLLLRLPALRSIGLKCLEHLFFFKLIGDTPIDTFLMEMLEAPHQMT

As for `O=C(NO)C1(NS(=O)(=O)c2ccc(Oc3ccc(F)cc3)cc2)CCOCC1`, the call in experiment [1], in experiment [2], in [3], in [4], in experiment [5] and in [6] was inactive. Further, the outcome in experiment [7], in [8], in [9], in [10], in experiment [11] and in experiment [12] was inactive. Besides, the outcome in experiment [13], in [14], in experiment [15], in experiment [16], in experiment [17] and in [18] was inactive.
In the case of `O=C(N[C@H](CO)[C@H](O)c1ccc([N+](=O)[O-])cc1)C(Cl)Cl`, the outcome in experiment [1], in experiment [2], in [19] and in [3] was inactive.
Turning to `O=c1[nH]cnc2c1ncn2[C@H]1CC[C@@H](CO)O1`, the compound was classed as inactive in experiment [1], in experiment [2], in [3], in experiment [20], in experiment [4] and in experiment [5]. Further, the result in experiment [6], in experiment [7], in [8], in [9], in experiment [11] and in experiment [12] was inactive. The outcome in experiment [13], in experiment [14], in experiment [15], in experiment [16], in experiment [17] and in [18] was inactive.
For the compound `OCc1c[nH]c2ccccc12`, the compound was classed as inactive in experiment [1], in experiment [2], in experiment [19], in [3], in [4] and in experiment [5]. In addition, the result in [6], in experiment [8], in experiment [9], in experiment [10], in experiment [14] and in experiment [15] was inactive. The outcome in experiment [16], in experiment [17] and in [18] was inactive. Moreover, the AC50 in [19] was 9.59 µM (active); in experiment [7] it was 9.29 µM (active); in experiment [11], 11.5 µM (active); in [12], 0.297 µM (active); in experiment [13] it was 37.5 µM (active).
For `FC(F)(F)COC(OCC(F)(F)F)OCC(F)(F)F`, the compound was called inactive in [1], in [2], in experiment [19], in [20], in experiment [4] and in [6]. Further, the outcome in [7], in experiment [8], in experiment [9], in experiment [10], in experiment [11] and in experiment [12] was inactive. Also, the result in [14], in [15], in [16], in experiment [17] and in experiment [18] was inactive.
`Cc1ncc([C@@H](CCCCCCc2ccc3c(n2)NCCC3)CC(=O)O)cn1`: the outcome in experiment [1], in experiment [2], in [19], in experiment [3], in [4] and in experiment [5] was inactive. In addition, the outcome in [6], in experiment [7], in experiment [9], in experiment [10], in experiment [11] and in experiment [12] was inactive. Besides, the outcome in experiment [13], in experiment [14], in experiment [15], in [16] and in experiment [17] was inactive. For the same compound, the AC50 is 1.02 µM (active) in [8] and 3.97 µM (active) in experiment [18].
Turning to `OCCC(F)(F)C(F)(F)C(F)(F)C(F)(F)F`, the result in experiment [1], in experiment [2], in experiment [3], in [20], in experiment [4] and in experiment [5] was inactive. The outcome in experiment [6], in [7], in experiment [8], in experiment [9], in experiment [10] and in experiment [11] was inactive. In addition, the result in experiment [12], in [14], in experiment [15], in experiment [16], in [17] and in experiment [18] was inactive.
For `CCOC(N)=O`, the result in [1], in [2], in experiment [20], in [4], in [6] and in experiment [7] was inactive. Moreover, the result in experiment [8], in experiment [9], in experiment [11], in experiment [12], in experiment [13] and in experiment [14] was inactive. Also, the outcome in experiment [15], in experiment [16], in [17] and in [18] was inactive.

Values taken from PubChem BioAssay (EPA / NIEHS).
